These results are taken from PMC10668032, “Altered binding affinity of SIX1-Q177R correlates with enhanced WNT5A and WNT pathway effector expression in Wilms tumor”.

Over roughly 33,000 sequences, “e-score” has its median near -0.053; the highest 2% begin near 0.38. Many of the other results were omitted from the sample, so the highest values are more common in it than they were.

In this assay the target is T1, SIX1 homeodomain (reference allele) (human, UniProt Q15475 108-198).
T1 sequence: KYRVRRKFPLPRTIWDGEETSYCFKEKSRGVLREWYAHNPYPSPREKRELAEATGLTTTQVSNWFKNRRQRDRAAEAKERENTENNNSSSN
Briefly: universal protein binding microarray; Universal all-10-mer PBM (8x60K, AMADID 030236), 300 nM GST-tagged protein, Alexa Fluor 488 anti-GST; buffer, salt, pH and temperature not stated (as in Berger); high values mean tight binding. Conditions: protein: ivt; tags: N-terminal GST; dsDNA, one strand shown. The method, boiled down: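 GST-tagged homeodomains were made by in vitro transcription/translation and quantified by anti-GST western blot against a recombinant GST standard curve. They were applied in duplicate at 300 nM final concentration to universal 'all 10-mer' protein binding microarrays (8×60K format). Binding was quantified as 8-mer E-scores with the Universal PBM Analysis Suite.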
Turning to ATACCAGA, the binding signal was 0.299 ± 0.0031 E-score. As to GTGATCAC, the binding signal is 0.306 ± 0.0127 E-score. As for AAGGTATG, the binding signal is 0.201 ± 0.00407 E-score. In the case of CTATCAAC it was 0.29 ± 0.0532 E-score; in that of TATCGATA, 0.342 ± 0.0612 E-score. As to GCTTGATA, the binding signal stood at 0.351 ± 0.0581 E-score. In the case of GGATTCGA it was 0.212 ± 0.0426 E-score; in that of ATACCCAG, 0.382 E-score; in that of ATCATTAG, 0.281 ± 0.0368 E-score.

On to AAGGTGAT, for which the binding signal was found to be 0.1945 ± 0.00188 E-score. In the case of CCTGATAC it was 0.4721 ± 0.0017 E-score; in that of CGATCACA, 0.273 ± 0.0408 E-score. To ATCCATCG belongs 0.246 ± 0.0374 E-score; to ATCGCGAT, 0.334 ± 0.0159 E-score. In the case of GATCAATA it was 0.291 ± 0.0232 E-score. Regarding CGATCAGA, the binding signal stood at 0.192 ± 0.0121 E-score. For the sequence CGGATACC, the binding signal was determined as 0.476 ± 0.00619 E-score.

As to AATGTATA, the binding signal came to 0.259 ± 0.0211 E-score. In the case of ATAGTATG it was 0.258 ± 0.00892 E-score; in that of AGATACCC, 0.4684 ± 0.00214 E-score; in that of ATCGGGGC, 0.198 ± 0.0293 E-score. Consider CAAACCCG, for which the binding signal was determined as 0.174 ± 0.0382 E-score.

For CAATCCCA, the binding signal is 0.177 ± 0.00991 E-score. To GGTTAGAA belongs 0.153 ± 0.0251 E-score; to TCACCCGA, 0.157 ± 0.0682 E-score. In the case of ATATTAGG it was 0.257 ± 0.0151 E-score; in that of GACACCCC, 0.436 ± 0.0137 E-score; in that of CATCGATA, 0.308 ± 0.015 E-score. In the case of AAAGGGAT it was 0.253 ± 0.0943 E-score.

With CAGACACC, the binding signal amounted to 0.291 ± 0.0577 E-score. To CATATCCA belongs 0.348 ± 0.0227 E-score; to ATATGACA, 0.2181 ± 0.00196 E-score; to ATGGGGTC, 0.168 ± 0.00238 E-score. For GCCTGATA, the binding signal came to 0.321 ± 0.0449 E-score. To CGAATCGA belongs 0.182 ± 0.0398 E-score; to ATGGTATA, 0.336 ± 0.0339 E-score; to TCATATCA, 0.418 ± 0.0507 E-score. In the case of AGATACCA it was 0.422 ± 0.0101 E-score; in that of GTATAACA, 0.238 ± 0.00858 E-score; in that of TAGGGATA, 0.41 ± 0.00754 E-score. Consider AGGGATAG, for which the binding signal stood at 0.27 ± 0.0085 E-score. For the sequence ATCATGCA, the binding signal came to 0.225 ± 0.0116 E-score. To TACGATAA belongs 0.175 ± 0.0264 E-score; to ATACTAGC, 0.245 ± 0.0797 E-score; to AAGGATCA, 0.383 ± 0.00738 E-score. To TATAGCGA belongs 0.164 ± 0.0391 E-score. To ACACCGTG belongs 0.277 ± 0.0223 E-score; to GATCATCA, 0.34 ± 0.00658 E-score.

In the case of CCTGATCC, the binding signal came out at 0.387 ± 0.0469 E-score.

As to ATCTATCG, the binding signal amounted to 0.23 ± 0.0219 E-score. In the case of ATACCGTC it was 0.396 ± 0.0211 E-score. As to GATCTTAC, the binding signal worked out at 0.275 ± 0.0138 E-score. In the case of CAGAGATA it was 0.27 ± 0.0194 E-score; in that of ACACCAAC, 0.224 ± 0.00659 E-score.

GAGATATA: the binding signal came out at 0.359 ± 0.0685 E-score. In the case of CGTCTCAA it was 0.286 ± 0.0622 E-score; in that of GTGTCAGA, 0.29 ± 0.0236 E-score. To ATTGATCC belongs 0.406 ± 0.0164 E-score. In the case of CCATGATA it was 0.376 ± 0.00711 E-score; in that of GGGGATTA, 0.302 ± 0.0187 E-score; in that of AAGTATAC, 0.338 ± 0.0623 E-score.

Take AAACGTAT: the binding signal worked out at 0.262 ± 0.0965 E-score.

In the case of ATACACAC, the binding signal came out at 0.249 ± 0.0542 E-score.

For CCTATCAA, the binding signal worked out at 0.288 ± 0.0228 E-score. To TATCATGA belongs 0.382 ± 0.0397 E-score; to ATCACGGA, 0.288 ± 0.0444 E-score; to ATTAATCC, 0.316 ± 0.089 E-score. In the case of GGGATCAA it was 0.386 ± 0.0187 E-score; in that of GATATATA, 0.377 ± 0.0449 E-score. Consider AATCGGAT, for which the binding signal was found to be 0.253 ± 0.0252 E-score. For the sequence AACCGATA, the binding signal was determined as 0.41 ± 0.00758 E-score.

Regarding AGGTGATC, the binding signal was found to be 0.359 ± 0.0112 E-score. To ATCTGATC belongs 0.419 ± 0.0129 E-score; to ACTGATCA, 0.181 ± 0.00344 E-score; to ATCCTCTC, 0.264 ± 0.0756 E-score.

For the sequence GAACACCC, the binding signal was found to be 0.205 ± 0.0407 E-score.

Consider GATCGGAA, for which the binding signal was 0.167 ± 0.0621 E-score. Regarding AGTAAGAT, the binding signal was 0.191 ± 0.00535 E-score. To CGTATTTA belongs 0.169 ± 0.0073 E-score; to ATACATAG, 0.177 ± 0.0401 E-score; to CGTATCGC, 0.453 ± 0.00646 E-score. To AATACATC belongs 0.204 ± 0.0447 E-score; to ATCCTCAC, 0.234 ± 0.0503 E-score.

Take ATGATGCC: the binding signal amounted to 0.157 ± 0.00805 E-score.

As to ACCGCGAT, the binding signal was 0.323 ± 0.00333 E-score. For the sequence TACCCGGA, the binding signal was found to be 0.332 ± 0.00363 E-score. Consider CGAGATGA, for which the binding signal amounted to 0.187 ± 0.0163 E-score. For TAGATCTA, the binding signal amounted to 0.175 ± 0.0374 E-score. Take ATCACTCA: the binding signal came out at 0.335 ± 0.0213 E-score. In the case of ATAGTCTC it was 0.151 ± 0.0259 E-score; in that of AACACCAT, 0.173 ± 0.0172 E-score; in that of ATACATCC, 0.365 ± 0.0231 E-score. In the case of GATCTGAC it was 0.238 ± 0.00706 E-score; in that of ACGTATCG, 0.413 ± 0.0215 E-score.

Regarding CTGTATAC, the binding signal came to 0.338 ± 0.0175 E-score. To AGATATTA belongs 0.234 ± 0.119 E-score; to CAGATCGC, 0.284 ± 0.0237 E-score; to ATCTGCCA, 0.187 ± 0.0302 E-score. To AGCGGTAT belongs 0.3428 ± 0.000445 E-score.

In the case of GCATCTCA, the binding signal is 0.186 ± 0.00338 E-score. For TACTCGCA, the binding signal was 0.154 ± 0.0249 E-score. For ACACCTGT, the binding signal was determined as 0.277 ± 0.00124 E-score. For CTTTGATC, the binding signal was 0.213 ± 0.0316 E-score. To AGTATTGA belongs 0.193 ± 0.0395 E-score; to ATGGATAG, 0.247 ± 0.00822 E-score; to ACACCGGT, 0.39 ± 0.0245 E-score. To CGCGATAG belongs 0.199 ± 0.0163 E-score; to ATATCATC, 0.46 ± 0.0219 E-score. In the case of CCCGGATC, the binding signal stood at 0.45 ± 0.0283 E-score. For the sequence GATCCTAA, the binding signal came to 0.262 ± 0.00612 E-score. In the case of CCCGATCA it was 0.347 ± 0.0408 E-score; in that of GGTACACC, 0.298 ± 0.064 E-score.

Regarding CCTATCTA, the binding signal was 0.178 ± 0.0299 E-score.

Consider GGTATCCA, for which the binding signal turned out to be 0.464 ± 0.0172 E-score.

Take AGATAATA: the binding signal was 0.245 ± 0.114 E-score. As for ATCGGACC, the binding signal was determined as 0.229 ± 0.0739 E-score. Turning to AATATCGT, the binding signal turned out to be 0.309 ± 0.0634 E-score. On to GATCGATC, for which the binding signal is 0.362 ± 0.0437 E-score. For ATCACACA, the binding signal turned out to be 0.266 ± 0.0227 E-score.

As for CGATCCAG, the binding signal was found to be 0.212 ± 0.123 E-score. To GCGATACA belongs 0.3759 ± 0.00354 E-score; to ATACAGCA, 0.221 ± 0.0273 E-score; to AGTATCAT, 0.473 ± 0.0218 E-score. In the case of CTGGTATC it was 0.45 ± 0.00737 E-score; in that of GTATATAC, 0.316 ± 0.0323 E-score. Turning to ATACCAAC, the binding signal was determined as 0.367 ± 0.0126 E-score. Take TATCCATA: the binding signal is 0.39076 ± 0.000148 E-score. For the sequence GTATTTAA, the binding signal was found to be 0.172 ± 0.0151 E-score. Consider ATCCCTTG, for which the binding signal was found to be 0.271 ± 0.0326 E-score. In the case of ATATCTTG it was 0.271 ± 0.0944 E-score. In the case of GATCGAGC it was 0.218 ± 0.00887 E-score; in that of AATACGGA, 0.169 ± 0.0478 E-score; in that of GGAGACAC, 0.219 ± 0.0128 E-score. On to ATCCCAAC, for which the binding signal worked out at 0.189 ± 0.0265 E-score. As for CGTATCTA, the binding signal came out at 0.349 ± 0.0276 E-score. In the case of GATATCTA it was 0.392 ± 0.0618 E-score; in that of AATATACC, 0.32 ± 0.0474 E-score. Turning to CCGGATCA, the binding signal worked out at 0.454 ± 0.013 E-score.

In the case of GATAGCCC, the binding signal was found to be 0.303 ± 0.0137 E-score. To AGATCCTA belongs 0.2149 ± 0.00162 E-score; to CGATAGTA, 0.263 ± 0.0297 E-score. To ACCCATAT belongs 0.3794 ± 0.00238 E-score.

Turning to ATACCTTG, the binding signal came out at 0.335 ± 0.0223 E-score. In the case of CGATACTA, the binding signal worked out at 0.424 ± 0.0171 E-score. To CCCATCTC belongs 0.292 ± 0.0209 E-score; to TAAACTGA, 0.158 ± 0.0427 E-score; to AGTTGGTG, 0.191 ± 0.00358 E-score.
